Molecules are shown by their SMILES. Hit rate of the full screen: of about 39,000 compounds, about 1,500 (3.8%) were called active. Only a selection was taken, and actives are over-represented in it overall.

For the experiment, the system named is HSkMC (human skeletal muscle cells). As to the kind of experiment: cytotoxicity call (relative viability < 0.9). As to conditions: 10 µM.
Consider `C[C@H]1CN([C@@H](C)CO)C(=O)c2cc(NC(=O)Nc3ccccc3)ccc2O[C@H]1CN(C)Cc1ccc(C(F)(F)F)cc1`, for which the cytotoxicity call was “inactive”. The result for `Cc1c(-c2c(-c3ccc(F)o3)sc3ncnc(O[C@H](Cc4ccccc4OCc4ccnn4CC(F)(F)F)C(=O)O)c23)ccc(OCCN2CCN(C)CC2)c1Cl` reads “active”; that for `CCCCNc1ccccc1`, “inactive”. For `O=C1O[C@@H](c2ccccc2)[C@@H](c2ccccc2)N2[C@@H](c3ccc(O)cc3)[C@]3(C(=O)Nc4ccccc43)[C@@H](C(=O)NC[C@H](O)c3ccccc3)[C@H]12`, the cytotoxicity call was “inactive”. For `CCCC[P+](CCCC)(CCCC)Cc1ccc(NC(=O)[C@H](Cc2ccc3ccccc3c2)N/C(=N/C2CCCCC2)NC2CCCCC2)cc1`, the cytotoxicity call is “inactive”. Consider `C[C@H](CO)N1C[C@H](C)[C@@H](CN(C)C(=O)Nc2cccc3ccccc23)Oc2c(NS(=O)(=O)c3cccs3)cccc2C1=O`, for which the cytotoxicity call was “inactive”. For `C[C@@H]1CCCCO[C@H](CN(C)S(=O)(=O)c2ccccc2)[C@H](C)CN([C@@H](C)CO)C(=O)c2cc(NS(=O)(=O)c3ccc(Cl)cc3)ccc2O1`, the cytotoxicity call was “inactive”. The result for `COc1cc2c(cc1OC)-c1c(oc3c4c(ccc3c1=O)OC(C)(C)C=C4)CO2` reads “inactive”; that for `C[C@H]1CN([C@@H](C)CO)C(=O)Cc2cc(NC(=O)Nc3ccc4c(c3)OCO4)ccc2O[C@H]1CN(C)Cc1ccc(-c2ccccc2)cc1`, “inactive”. For `Cc1noc(C)c1NC(=O)Nc1ccc2c(c1)C(=O)N([C@H](C)CO)C[C@H](C)[C@H](CN(C)Cc1ccncc1)OCCCC[C@H](C)O2`, the cytotoxicity call is “inactive”. With `C[C@@H]1CCCCO[C@@H](CN(C)C(=O)C2CCCCC2)[C@@H](C)CN([C@@H](C)CO)C(=O)c2cc(NC(=O)CCC(F)(F)F)ccc2O1`, the cytotoxicity call is “inactive”.

For the compound `C[C@@H]1CCCCO[C@H](CN(C)Cc2ccc(Cl)c(Cl)c2)[C@@H](C)CN([C@H](C)CO)C(=O)c2cc(NC(=O)NC3CCCCC3)ccc2O1`, the cytotoxicity call is “inactive”. In the case of `C#CC1(OC(C)=O)CCC2C3CCC4=CC(OC(C)=O)CCC4C3CCC21C` (stereo unspecified), the cytotoxicity call was “inactive”. Turning to `CCCNc1nc(Nc2ccc(C#N)cc2)ncc1C#CCCCNC(=O)[C@H](C)N(C)C(=O)/C=C/CN(C)C`, the cytotoxicity call was “active”.

As for `COc1cccc(NC(=O)C[C@H]2CC[C@H]3[C@H](COc4ccc(NC(=O)C5CCOCC5)cc4C(=O)N3C)O2)c1`, the cytotoxicity call was “inactive”. Turning to `CC=C(C)C(=O)OC1C(OC(C)=O)C2(CO)C(O)CC3(C)C(=CCC4C5(C)CCC(OC6OC(C(=O)O)C(OC7OC(CO)C(O)C(O)C7O)C(O)C6OC6OC(CO)C(O)C(O)C6O)C(C)(CO)C5CCC43C)C2CC1(C)C` (stereo unspecified), the cytotoxicity call was “active”.

For `COc1ccc2c3c([nH]c2c1)[C@@H](CO)N(C[C@]13CCN(CC1)C(=O)Nc1cccc(c1)F)C(=O)c1ccc(cc1)F`, the cytotoxicity call is “inactive”. The result for `C[C@@H]1CN([C@@H](C)CO)C(=O)c2c(c3ccccc3n2C)-c2ccccc2CO[C@H]1CN(C)Cc1ccc(-c2ccccc2)cc1` reads “inactive”; that for `COc1ccc(NC(=O)N(C)C[C@@H]2Oc3ccc(NC(=O)Nc4cccc5ccccc45)cc3CC(=O)N([C@H](C)CO)C[C@@H]2C)cc1`, “inactive”. For `COc1ccc(CN(C)C[C@@H]2Oc3ccc(NC(=O)Nc4ccc(C(F)(F)F)cc4)cc3CC(=O)N([C@@H](C)CO)C[C@@H]2C)cc1`, the cytotoxicity call was “inactive”. As to `C[C@H](CO)N1C[C@H](C)[C@H](CN(C)C(=O)Nc2ccccc2)OCc2ccccc2-c2c(n(C)c3ccccc23)C1=O`, the cytotoxicity call was “inactive”. On to `C[C@@H]1CCCCO[C@H](CN(C)C(=O)c2ccncc2)[C@H](C)CN([C@H](C)CO)C(=O)c2cc(NS(=O)(=O)c3cn(C)cn3)ccc2O1`, for which the cytotoxicity call is “inactive”. With `COCC(=O)N1C[C@@H](C)[C@@H](OC)CN(C)C(=O)c2ccc(NC(=O)c3ccc(OC)cc3)cc2OC[C@@H]1C`, the cytotoxicity call was “inactive”. Regarding `COC1(NC(=O)C(C(=O)[O-])c2ccc(O)cc2)C(=O)N2C(C(=O)[O-])=C(CSc3nnnn3C)COC21.[Na+].[Na+]` (stereo unspecified), the cytotoxicity call was “inactive”. As for `C[C@@H]1CN([C@@H](C)CO)C(=O)c2cc(NC(=O)NC3CCCCC3)ccc2O[C@@H]1CN(C)C(=O)Nc1cccc2ccccc12`, the cytotoxicity call was “active”. In the case of `CN1C(=O)c2cc(NC(=O)Cc3cccs3)ccc2OC[C@@H]2O[C@H](CC(=O)NCCCN3CCOCC3)CC[C@H]21` it was “inactive”; in that of `C[C@@H]1CN([C@H](C)CO)C(=O)c2cc(NC(=O)Cc3cn(C)c4ccccc34)ccc2O[C@H]1CN(C)Cc1ccc(-c2ccccc2)cc1`, “inactive”; in that of `O=C(CCCCCNC(=O)OCCCCO[C@H]1C[C@@H](c2ccc(C(F)(F)F)cc2)C=C(C(=O)N2CCN(Cc3ccccc3)CC2)O1)NO`, “inactive”. For `Cc1noc(C)c1S(=O)(=O)Nc1ccc2c(c1)C(=O)N([C@H](C)CO)C[C@@H](C)[C@@H](CN(C)C)OCCCC[C@H](C)O2`, the cytotoxicity call is “inactive”.

`C[C@H](CO)N1C[C@H](C)[C@@H](CN(C)C(=O)Nc2ccc(F)cc2)OCCCC[C@H](C)Oc2ccc(NC(=O)Cc3ccccc3)cc2C1=O`: the cytotoxicity call is “inactive”. Turning to `C=CCC[C@@H](Cc1ccc(F)cc1)C(=O)O[C@@H](CNC(=O)[C@H](CC=C)CC(=O)N(CCO)Cc1ccccc1)c1ccccc1`, the cytotoxicity call was “active”.

For the compound `C[C@@H]1CN([C@@H](C)CO)C(=O)c2cccc(NS(=O)(=O)c3cccs3)c2O[C@@H]1CN(C)C(=O)Nc1cccc2ccccc12`, the cytotoxicity call was “inactive”.

As to `CNC(=O)C[C@@H]1CC[C@H]2[C@@H](COC[C@@H](O)CN2C(=O)c2ccc3c(c2)OCO3)O1`, the cytotoxicity call was “inactive”. As for `C[C@@H]1CCCCO[C@H](CN(C)S(=O)(=O)c2cccs2)[C@@H](C)CN([C@@H](C)CO)C(=O)c2cc(NC(=O)Nc3ccc(C(F)(F)F)cc3)ccc2O1`, the cytotoxicity call was “active”. Turning to `CN(C)CC[C@H](CSc1ccccc1)Nc1ccc(S(=O)(=O)NC(=O)c2ccc(N3CCN(Cc4ccccc4-c4ccc(Cl)cc4)CC3)cc2)cc1[N+](=O)[O-]`, the cytotoxicity call was “inactive”. Consider `CN(C)C(=O)C[C@H]1C=C[C@@H](NC(=O)C2CC2)[C@@H](CO)O1`, for which the cytotoxicity call is “inactive”.
